# Assay results from PubChem BioAssay AID686979 (National Center for Advancing Translational Sciences (NCATS), 2013).
# About 50,000 (12%) of roughly 420,000 compounds were called active. Inconclusive results (about 26%) are left out. Calls follow the shape of the dose curve; as a rule, active = well fitted inhibition curve with a large enough effect; inconclusive = small, poorly fitted or top-dose-only effect; inactive = flat fitted curve, though single readings scatter. Many of the other results were omitted from the sample, so actives are more common in it than they were.
# Assay: qHTS for Inhibitors of human tyrosyl-DNA phosphodiesterase 1 (TDP1): qHTS in cells in presence of CPT; also: nearly all actives have a fitted effect of over 55% in size
# Details: chicken DT40 Tdp1-/-;hTDP1 cells + 20 nM CPT, ATP luminescence, 48 h; series mostly up to 46.2 µM; activity change, negative = growth inhibition: at the top concentration
# Procedure, shortened: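 Chicken DT40 Tdp1-/- cells stably complemented with human TDP1 were seeded at 400 cells/well in medium containing 20 nM camptothecin, exposed to pin-transferred compounds, and grown at 37 °C for at least 48 hr. Viability was read as ATP luminescence.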
# % is scaled to controls: 0 for no effect and ±100 for the full control effect; potency is read from the fitted curve at half-maximal effect.
SMILES,"activity change, negative = growth inhibition",Potency
COc1ccc(C(=O)n2nc(C)c(Br)c2C)cc1OC,-17.2% (inactive),
O=C1CCCN1C(=O)COc1ccc([N+](=O)[O-])cc1,10.3% (inactive),
CCn1cc(S(=O)(=O)c2cccc(C)c2)c(=O)c2cc(F)c(N3CCN(C)CC3)cc21,-15.2% (inactive),
CCCC(O)(c1ccc(OC)cc1)C(CN(C)C)c1ccccc1 (stereo not given),-2.36% (inactive),
Cc1cccc(NC(=O)N2CCN(C)c3ncccc32)c1C,-12.9% (inactive),
COc1ccc(S(=O)(=O)N2CCCC(C(=O)Nc3ccc(NC(=O)c4ccccn4)cc3)C2)cc1 (stereo not given),,7.31 µM (active)
COc1ccc(CN2CCNC(=O)C2CC(=O)N(C)Cc2ccccn2)cc1OC (stereo not given),3.3% (inactive),
COc1ccc(Cn2ccn(CC(=O)Nc3cc(C)ccc3C)c(=O)c2=O)cc1,15.1% (inactive),
CC(=NNC(=O)c1ccc2nc[nH]c2c1)c1ccc(Br)cc1,-16.2% (inactive),
CCOc1cc(C(=O)Nc2c(C)ccc3nsnc23)cc(OCC)c1OCC,-8.86% (inactive),
Cc1ccc2c(=O)c(C(=O)c3ccc(F)cc3)cn(CC(=O)NC3CCCCC3)c2n1,-17.8% (inactive),
CCNC(=S)NNC(=O)C1CCN(Cc2ccccc2)CC1,-0.188% (inactive),
COc1cc(OC)c(C(=O)N2CCCC2)cc1OC,22.1% (inactive),
CN1CCN(c2ccc(S(=O)(=O)N3CCOCC3)cc2NC(=O)CCc2ccccc2)CC1,0.451% (inactive),
Cc1c(NC(=S)NCc2ccc(F)cc2)cccc1[N+](=O)[O-],,20.6 µM (active)
Cc1ccc(C(=O)NC(C)c2ccccc2)cc1Br (stereo not given),-16.3% (inactive),
O=C(N/N=C/c1ccsc1)c1cc(O)cc(O)c1,17.2% (inactive),
COCCNC(=O)C(c1ccc(O)cc1)N(C(=O)CCC(=O)Nc1nccs1)c1ccc(C)cc1 (stereo not given),1.09% (inactive),
O=C(CSc1nnc(-c2ccncc2)n1-c1ccc(Cl)cc1)Nc1ccc(C(=O)O)cc1,-4.12% (inactive),
Cc1ccc(NC(=O)CSc2sc3c(O)cc(=O)[nH]c3c2C#N)cc1C,-2.41% (inactive),
O=C(CN1CCN(S(=O)(=O)c2ccc(F)cc2)CC1)NC1CC1,-0.247% (inactive),
Cc1nc(N)[nH]c(=O)c1Oc1cccc(C(F)(F)F)c1,-5.81% (inactive),
COc1cccc(C2Nc3cccc4cccc(c34)N2)c1,,inactive
COc1ccc(C2c3c(C)nn(-c4ccccc4)c3NC(=O)N2c2ccccc2)cc1 (stereo not given),-0.19% (inactive),
COCCNc1cc(-c2c(C)noc2C)ncn1,-19.5% (inactive),

SMILES,"activity change, negative = growth inhibition",Potency
CC1(C)CC(=O)CC2(C1)NCC(c1ccccc1Cl)c1c2[nH]c2ccccc12 (stereo not given),,18.4 µM (active)
O=C(NC1CCCCC1)c1cc(C2CC2)on1,8.81% (inactive),
O=C(c1cccs1)n1nc(NCc2ccccc2)nc1NCc1ccccc1,-2.83% (inactive),
CCOc1cc(-c2cc(-c3ccc(NC(C)=O)cc3)nc(N)c2C#N)ccc1O,,18.4 µM (active)
CCc1ccc(S(=O)(=O)Nc2ccc(C)c(NS(C)(=O)=O)c2)cc1,-21.3% (inactive),
Cc1ccc(C)c(-n2c(SCC(=O)O)nc3sc4c(c3c2=O)CCCC4)c1,-11.5% (inactive),
COc1ccccc1-n1cn[nH]c1=S,,29.1 µM (active)
CCCOC(=O)c1cc2ccccc2oc1=O,-2.05% (inactive),
CCOc1ccccc1NC(=O)CN1CCN(S(=O)(=O)c2ccc(Br)cc2)CC1,-28.6% (inactive),
Cc1cc2c(cc1C)NC(c1ccccn1)C1=C(CC(C)(C)CC1=O)N2 (stereo not given),-14.7% (inactive),
CCc1cccc(NC(=O)COC(=O)c2cc(=O)c3ccccc3o2)c1,5.89% (inactive),
CCC1CCCCN1C(=S)NC(=O)c1ccco1 (stereo not given),0.583% (inactive),
CCCN(CCC)CCNC(=O)Cn1cnc2sc(C)c(S(=O)(=O)N3CCC(C)CC3)c2c1=O,4.45% (inactive),
CC(=O)Nc1ccccc1-c1nc(CNC(=O)c2ccc(Cl)cc2)c(C)o1,-121% (inactive),
CCCS(=O)(=O)N1CCC(n2c(C(F)(F)F)nc3cccnc32)CC1,,3.66 µM (active)
O=C(CSc1nnc(Cn2cnc3ccccc32)o1)c1ccccc1,,11.6 µM (active)
O=C(NCCC1CCCCN1S(=O)(=O)c1ccc(Cl)cc1)C(=O)NCc1ccco1 (stereo not given),,16.4 µM (active)
COc1ccc(OC)c(CN2CCN(C(=O)CNC(=O)c3cc(C)cc(C)c3)CC2)c1,-27.7% (inactive),
COc1ccccc1-c1nc(C#N)c(N2CCC(C(N)=O)CC2)o1,-18.9% (inactive),
CC(C)(C)C(=O)COC(=O)c1cc(S(=O)(=O)N2CCCCC2)ccc1N1CCOCC1,-4.64% (inactive),
C/C(N)=C(/C#N)C(=O)COC(=O)C1CCN(C(=O)c2ccc(Cl)cc2)CC1,1.82% (inactive),
CCOC(=O)C1CCN(C(=O)CC2C(=O)N(Cc3ccccc3)C(C)c3nc4ccccc4n32)CC1 (stereo not given),-26.1% (inactive),
O=C(NNS(=O)(=O)c1ccc(F)cc1)c1cnccn1,13.9% (inactive),
COC(C[C@H](O)CC(=O)[C@@H](C)OCc1ccccc1)OC,-0.491% (inactive),
CCc1ccc(-c2cc3c(=O)n(CC(=O)NCCCN4CCN(Cc5ccccc5)CC4)nc(C)n3n2)cc1,,20.6 µM (active)
